Inconclusive results are not listed. Where a call stands in place of a potency, no number is given. Values without a mark were called inactive. The source made the active and inactive calls. The call rests on the fitted dose curve; in most records, active means well fitted activation curve with a large enough effect in the signal ratio in the repeat runs (not every such curve was filed as active); inconclusive means weak or mixed curves; inactive means flat fitted curve, though single readings scatter; the % refers to the signal ratio.
assay: p53 small molecule agonists, cell-based qHTS assay (AID 1963582); conditions: HCT-116 p53RE-bla reporter, beta-lactamase FRET ratio, 16 h; series mostly up to 66 µM
From the text: National Center for Advancing Translational Sciences [NCATS]
Division of Preclinical Innovation [DPI]
U.S. Environmental Protection Agency [EPA]
National Institutes of Environmental Health Sciences [NIEHS]
National Toxicology Program [NTP]
U.S. Food and Drug Administration [FDA]
p53, a tumor suppressor protein, is activated following cellular insult, including DNA damage and other cellular stresses. The activation of p53 regulates cell fate by inducing DNA repair, cell cycle arrest, apoptosis, or cellular senescence. The activation of p53, therefore, is a good indicator of DNA damage and other cellular stresses. […] The activation of the reporter gene under culture conditions can be detected by fluorescence intensity. This cell line was used to screen the Tox21 10K compound library in a 1536-well plate format and to identify agonists that activate the p53 signaling pathway.
Tox21 Assay Protocol Summary:
The p53RE-bla cells were dispensed at 4,000 cells/5 ul/well in 1536-well black wall/clear bottom plates using a Multidrop dispenser. After the assay plates were incubated at a 37 C/5% CO2 incubator for 5 hours, 23 nL of compounds dissolved in DMSO, positive controls or DMSO only was transferred to the assay plate by a pin tool. The plates were incubated at 37 C for 16 hours. After 1 uL of LiveBLAzerTM B/G FRET substrate was added using a Flying Reagent Dispenser, the plates were incubated at room temperature for 2 hours, and fluorescence intensity was measured by an Envision plate reader.

Row | Structure (SMILES) | Potency | activation
1 | CCOc1ccc(N)c([N+](=O)[O-])c1 | inactive | 
2 | OCCCCl | inactive | 
3 | C=CC(=O)OCCOC(=O)C=C | inactive | 
4 | O=C(O)Cc1cccc(-c2cc(CCCCCCc3ccc(O[C@H]4O[C@H](CO)[C@@H](O)[C@H](O)[C@@H]4O)c(-c4cccc(CC(=O)O)c4)c3)ccc2O[C@H]2O[C@H](CO)[C@@H](O)[C@H](O)[C@@H]2O)c1 |  | -0.0536% [at 0.249 µM]
5 | Clc1nc2ccccc2s1 | inactive | 
6 | CCCC(C)CO (stereo not given) | inactive | 
7 | CC(COCCO)OCCO (stereo not given) | inactive | 
8 | CCCCC(CC)CCC(CC(C)C)OS(=O)(=O)O (stereo not given) | inactive | 
9 | O=C(Cl)c1ccccc1[N+](=O)[O-] | inactive | 
10 | CCOc1ncc(F)c(=O)[nH]1 | inactive | 
11 | CC(=O)O[C@@H]1CC2C3CCc4cc(OC(=O)c5ccccc5)ccc4C3CCC2(C)[C@H]1OC(C)=O (stereo not given in full) | inactive | 
12 | CC(=O)OCCCc1ccccc1 | inactive | 
13 | CCOC(=O)[C@H](CCc1ccccc1)N[C@@H](C)C(=O)N1Cc2ccccc2C[C@H]1C(=O)O | inactive | 
14 | CCOC(=O)OC(=O)OCC | inactive | 
15 | CC(C)c1ccccc1O | inactive | 
16 | CC1=NN(c2ccc(S(=O)(=O)O)cc2)C(=O)C1 | inactive | 
17 | CC/C=C\CC1=C(C)CCC1=O | inactive | 
18 | O=C1CC2CC1C1CCCC21 (stereo not given) | inactive | 
19 | CCCCOC(=O)C(=O)OCCCC | inactive | 
20 | CC(=O)c1ccccc1N | inactive | 

Row | Structure (SMILES) | Potency | activation
21 | CC12CCC(C(=O)C1=O)C2(C)C (stereo not given) | inactive | 
22 | CCC(N)(CO)CO | inactive | 
23 | Cc1cc(C)cc(N)c1 | inactive | 
24 | C1=C\CC/C=C\CC/C=C\CC/1 | inactive | 
25 | CCOc1cc(NC(C)=O)ccc1C(=O)OC | inactive | 
26 | CN1CCCC1=O | inactive | 
27 | CC(=O)S[C@H](C(=O)N[C@H]1Cc2ccccc2[C@H]2CCC[C@@H](C(=O)O)N2C1=O)C(C)C | inactive | 
28 | Cc1ccc2c(c1)OCC(=O)CO2 | inactive | 
29 | O=C(O)c1cc2ccccc2nc1C(=O)O | inactive | 
30 | CC(Cl)COP(=O)(OCC(C)Cl)OCC(C)Cl (stereo not given) | inactive | 
31 | Cc1cccc(Cl)c1 | inactive | 
32 | Cc1ccc(N)cc1[N+](=O)[O-] | inactive | 
33 | CCCCCc1cccc(=O)o1 | inactive | 
34 | C1COCCO1 | inactive | 
35 | Cc1ccc(C(C)NC(=O)[C@@H](NC(=O)OC(C)C)C(C)C)cc1 (stereo not given in full) | inactive | 
36 | CCOC(=O)CN | inactive | 
37 | CCCO | inactive | 
38 | Cc1cccc2c1ccc1ccccc12 | inactive | 
39 | CC1=CCC(O)(C(C)C)CC1 (stereo not given) | inactive | 
40 | CC(S)C(=O)NCC(=O)O (stereo not given) | inactive | 
